GLD-1 TGE inh – GLD-1/TGE RNA complex disruptors, primary screen, biochemical, fluorescence polarization | Female germline-specific tumor suppressor gld-1 (Caenorhabditis elegans), Q17339 | inhibition, % at 5.96 µM | AID 2280, 2010 | hit rate 0.44% among 320,000 | purified GLD-1 + fluorescein TGE RNA;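 active = percent inhibition above a per-plate cutoff, the plate mean of test compounds plus 3 SD, cut at about 30% in these data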;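 also: 0% = DMSO wells with GLD-1 and probe and 100% = wells lacking GLD-1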
E coli Lon inh – inhibitors of E. coli Lon protease, primary screen, biochemical, fluorescence polarization; P0A9M0; purified E. coli Lon protease; inhibition, % at 7.94 µM; hit rate 0.42% among 360,000; in the data active = inhibition above about 13%, passing the limit was not always enough;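 also: 0% = enzyme with probe and DMSO and 100% = no enzyme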
MCL1-BIM inh – inhibitors of MCL1 binding to BIM-BH3, primary screen, biochemical, fluorescence polarization; Induced myeloid leukemia cell differentiation protein Mcl-1 (Homo sapiens), Q07820; GST-MCL1 / FITC-Bim-BH3 fluorescence polarization; inhibition, % at 10.9 µM; hit rate 0.68% among 320,000;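 active = inhibition above the mean inhibition of all tested compounds plus 3 SD, set per campaign, cut at about 40% in these data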;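 also: 0% = DMSO wells and 100% = unlabeled Bim-BH3 peptide control; higher means more loss of mP so more displacement of Bim peptide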
Target sequence (Q07820 whole entry, looked up): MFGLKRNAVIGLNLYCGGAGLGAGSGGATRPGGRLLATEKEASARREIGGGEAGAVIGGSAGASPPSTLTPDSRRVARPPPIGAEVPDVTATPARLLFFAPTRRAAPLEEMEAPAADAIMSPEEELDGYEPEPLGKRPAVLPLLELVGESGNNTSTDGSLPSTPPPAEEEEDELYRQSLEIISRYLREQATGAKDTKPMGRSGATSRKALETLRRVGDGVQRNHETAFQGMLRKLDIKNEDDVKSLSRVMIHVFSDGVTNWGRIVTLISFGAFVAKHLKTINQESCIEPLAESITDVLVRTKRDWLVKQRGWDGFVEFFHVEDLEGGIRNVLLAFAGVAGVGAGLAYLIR
MEX-5 binding – MEX-5 zinc finger RNA-binding disruptors – biochemical, C. elegans, fluorescence polarization, MLPCN library, primary screen. activity score (negative = inhibition of binding), % at 10 µM. Zinc finger protein mex-5 (Caenorhabditis elegans), Q9XUB2. AID 1832, 2009. hit rate 0.38% among 300,000. MEX-5/FITC-TCR2 RNA binding; active compounds read low;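 active = inhibition past about -25% in most replicates, and total fluorescence under double the plate's negative control median, limit read from the data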;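 also: 0% = DMSO and -100% = 5 µM competing unlabeled TCR2 RNA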
Bcl-xL primary – inhibitors of human Bcl-xL, primary screen, biochemical, fluorescence polarization, HTS. GST-Bcl-xL / FITC-Bim BH3 peptide fluorescence polarization. Bcl-2-like protein 1 (Homo sapiens), Q07817. hit rate 0.7% among 320,000. inhibition, % at 10.9 µM;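 active = inhibition above the mean of all tested compounds plus 3 SD, cutoff set per campaign, cut at about 30% in these data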;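 also: 0% = DMSO wells and 100% = unlabeled Bim-BH3 peptide competitor; inhibitors lower millipolarization by displacing the labeled peptide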
EBV gp42 block – Epstein-Barr virus gp42 inhibitors, primary screen, biochemical, uHTS, fluorescence polarization; Glycoprotein 42 (Epstein-Barr virus (strain AG876)), Q1HVG2; Fluorescence polarization binding assay, mP read-out; inhibition, % (tested at 21.74 µM); hit rate 0.42% among 220,000; in the data active = inhibition above about 50%
GLD-1 TGE cf – GLD-1/TGE RNA binding inhibitors, retest, confirmation, biochemical, fluorescence polarization, triplicate. shares compounds with GLD-1 TGE inh. GLD-1/FL-TGE RNA fluorescence polarization. inhibition, % at 5.96 µM. hit rate 10% among 550;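 active = average inhibition across triplicates above the hit cutoff set in the primary screen, cut at about 32% in these data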;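 also: 0% = GLD-1 with RNA probe and DMSO and 100% = wells lacking GLD-1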
* hit, by the source's call. Shown are actives, neighbours in structure and some others; about 1.5% of the full set was active somewhere.

Screening CC(=O)Nc1ccc(N2C(=O)c3cccc(NC(C)=O)c3C2=O)cc1 returned GLD-1 TGE inh 51.2*, E coli Lon inh -9.8, MCL1-BIM inh 2.2, MEX-5 binding 1.0, Bcl-xL primary 2.1, EBV gp42 block -18.5 and GLD-1 TGE cf -0.2.
Screening N#Cc1cc2cc3c(cc2nc1SCC(=O)N1CCCC1)OCCO3 returned GLD-1 TGE inh 1.9, E coli Lon inh -0.2, MCL1-BIM inh 0.8, MEX-5 binding -1.3 and Bcl-xL primary 2.9.
For O=Cc1ccc(N2CCCC2)c([N+](=O)[O-])c1 the results were GLD-1 TGE inh 4.0, E coli Lon inh 1.7, MCL1-BIM inh -3.5, MEX-5 binding -7.8, Bcl-xL primary 2.4 and EBV gp42 block 0.8.
Screening COc1ccc(C=C2SC(=S)NC2=O)cc1 returned E coli Lon inh -31.8.
CC(=O)N(c1ccccc1C)C1CCCC1 was read as GLD-1 TGE inh -4.4, E coli Lon inh -14.1, MCL1-BIM inh -3.2, MEX-5 binding -1.6, Bcl-xL primary 4.0 and EBV gp42 block -13.8.
O=C(NCCO)c1ccc(Cl)c(Cl)c1 was read as GLD-1 TGE inh 0.5, E coli Lon inh -0.2, MCL1-BIM inh 7.3, MEX-5 binding 1.1, Bcl-xL primary 3.1 and EBV gp42 block -0.8.
`CC(=O)Nc1ccc(NC(=O)CCn2c(=S)oc3ccccc32)cc1` gave GLD-1 TGE inh 0.8, E coli Lon inh 3.3, MCL1-BIM inh 2.5, MEX-5 binding 0.3, Bcl-xL primary -5.2 and EBV gp42 block 4.2.
Screening CC(=O)[C@@H]1[C@@H]2C(=O)N(C3CCCCC3)C(=O)[C@@H]2C2c3ccccc3C=CN21 (stereo not given in full) returned GLD-1 TGE inh 32.1*, MCL1-BIM inh 24.3, MEX-5 binding -10.0, Bcl-xL primary 29.6, EBV gp42 block 49.6 and GLD-1 TGE cf 36.6*.
CCCS(=O)(=O)c1c(S(=O)(=O)CCC)c2c(N)cccn2c1C(=O)OC was read as GLD-1 TGE inh 35.4*, E coli Lon inh 4.1, MCL1-BIM inh 12.1, MEX-5 binding -10.3, Bcl-xL primary 21.1, EBV gp42 block -1.3 and GLD-1 TGE cf -1.4.
Screening Cc1[nH]c2ccccc2c1C(=O)CN1CCCC1 returned GLD-1 TGE inh -2.1, E coli Lon inh -5.3, MCL1-BIM inh 0.6, MEX-5 binding 1.9, Bcl-xL primary 3.3 and EBV gp42 block -8.0.
For COCc1cc(=O)n2[nH]c(-c3ccco3)cc2n1 the results were GLD-1 TGE inh 11.4, E coli Lon inh 6.3, MCL1-BIM inh 2.7, MEX-5 binding -2.2, Bcl-xL primary -0.5 and EBV gp42 block -5.9.
Cc1ccc(C2c3sc(=O)[nH]c3SC3C(=O)NC(=O)C32)cc1 (stereo not given) was read as GLD-1 TGE inh 53.9*, E coli Lon inh 3.9, MCL1-BIM inh 32.1, MEX-5 binding -45.7*, Bcl-xL primary 24.2, EBV gp42 block 24.6 and GLD-1 TGE cf 28.9.
COC(=O)c1ccc(NC(=O)CSc2ccccc2)cc1 was read as GLD-1 TGE inh 36.7*, E coli Lon inh 2.5, MCL1-BIM inh 32.0, MEX-5 binding -0.8, Bcl-xL primary 37.9*, EBV gp42 block -15.8 and GLD-1 TGE cf -6.2.
`O=C(NCCc1ccccc1)c1ccc(=O)oc1` gave GLD-1 TGE inh -5.9, E coli Lon inh 3.3, MCL1-BIM inh -14.6, MEX-5 binding 2.0, Bcl-xL primary -4.0 and EBV gp42 block -11.1.
For COc1ccc(O)c(C(=O)c2cnn(-c3ccc(Cl)cc3)c2)c1 the results were GLD-1 TGE inh 1.7, E coli Lon inh -8.7, MCL1-BIM inh 2.8, MEX-5 binding -1.4 and Bcl-xL primary 2.3.
`CCOCC(=O)Nc1c(C(=O)Nc2ccccc2OC)oc2ccccc12` gave GLD-1 TGE inh 0.0, E coli Lon inh 10.7, MCL1-BIM inh 0.5, Bcl-xL primary 1.9 and EBV gp42 block -24.7.

Compound activity (PubChem)
